Results filed as inconclusive are left out. Calls of active or inactive are those of the source. Unless noted, calls follow the shape of the full dose curve.
What was measured:
[1] = target: Estrogen receptor (Homo sapiens) (UniProt P03372); experiment: qHTS assay for small molecule antagonists of estrogen receptor alpha signaling (AID 588513; active = well fitted curve in the direction sought with a large enough effect in the signal ratio, with a control signal flat, not every such curve was filed as active; the % refers to the signal ratio; also: % is scaled to controls: 0 for no effect and ±100 for the full control effect)
Sequence of Estrogen receptor (Homo sapiens) (P03372 whole entry, looked up): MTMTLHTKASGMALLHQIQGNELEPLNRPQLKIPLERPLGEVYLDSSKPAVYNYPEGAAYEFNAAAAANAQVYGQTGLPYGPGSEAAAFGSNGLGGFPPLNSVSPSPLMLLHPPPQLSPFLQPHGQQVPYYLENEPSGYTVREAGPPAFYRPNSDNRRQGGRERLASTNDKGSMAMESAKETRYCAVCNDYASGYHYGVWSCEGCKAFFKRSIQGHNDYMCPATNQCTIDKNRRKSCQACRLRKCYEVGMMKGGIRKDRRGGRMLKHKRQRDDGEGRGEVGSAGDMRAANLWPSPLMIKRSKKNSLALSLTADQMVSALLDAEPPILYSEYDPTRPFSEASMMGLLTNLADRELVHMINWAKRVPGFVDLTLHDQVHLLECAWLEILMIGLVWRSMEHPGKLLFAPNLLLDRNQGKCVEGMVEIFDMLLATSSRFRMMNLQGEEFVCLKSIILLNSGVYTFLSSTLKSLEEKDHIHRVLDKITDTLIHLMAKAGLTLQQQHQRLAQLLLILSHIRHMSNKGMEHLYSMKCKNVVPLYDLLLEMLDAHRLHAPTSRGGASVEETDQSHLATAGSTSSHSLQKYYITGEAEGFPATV
Summary of the method: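 Beta-lactamase reporter, antagonist mode, HEK 293 GripTite cells; 0.5nM E2 stimulus, 18 h, 37 C; CCF4 dye 2 h RT; fluorescence. IC50 and efficacy from Hill fits, normalized to E2 and DMSO.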

[2] = target: Estrogen receptor (Homo sapiens) (UniProt P03372); experiment: qHTS assay for small molecule agonists of estrogen receptor alpha signaling (AID 588514);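 also: 0% = vehicle only and 100% = reference agonist; nearly all actives have a fitted effect of over 70% in size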
Summary of the method: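 Reporter-gene assay. […] controls beta-lactamase in HEK 293 GripTite cells; after 18 hrs with compound, CCF4 substrate is added for 2 hrs and fluorescence is read.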

[3] = target: Androgen receptor (Homo sapiens) (UniProt P10275); experiment: qHTS assay for small molecule agonists of androgen receptor signaling (AID 588515; active = well fitted curve in the direction sought with a large enough effect in the signal ratio, with a control signal flat; the % refers to the signal ratio; also: % is scaled to controls: 0 for no effect and ±100 for the full control effect); details: AR-UAS-bla HEK293, beta-lactamase ratio, agonist 16 h; stronger effect = higher value
Sequence of Androgen receptor (Homo sapiens) (P10275 whole entry, looked up): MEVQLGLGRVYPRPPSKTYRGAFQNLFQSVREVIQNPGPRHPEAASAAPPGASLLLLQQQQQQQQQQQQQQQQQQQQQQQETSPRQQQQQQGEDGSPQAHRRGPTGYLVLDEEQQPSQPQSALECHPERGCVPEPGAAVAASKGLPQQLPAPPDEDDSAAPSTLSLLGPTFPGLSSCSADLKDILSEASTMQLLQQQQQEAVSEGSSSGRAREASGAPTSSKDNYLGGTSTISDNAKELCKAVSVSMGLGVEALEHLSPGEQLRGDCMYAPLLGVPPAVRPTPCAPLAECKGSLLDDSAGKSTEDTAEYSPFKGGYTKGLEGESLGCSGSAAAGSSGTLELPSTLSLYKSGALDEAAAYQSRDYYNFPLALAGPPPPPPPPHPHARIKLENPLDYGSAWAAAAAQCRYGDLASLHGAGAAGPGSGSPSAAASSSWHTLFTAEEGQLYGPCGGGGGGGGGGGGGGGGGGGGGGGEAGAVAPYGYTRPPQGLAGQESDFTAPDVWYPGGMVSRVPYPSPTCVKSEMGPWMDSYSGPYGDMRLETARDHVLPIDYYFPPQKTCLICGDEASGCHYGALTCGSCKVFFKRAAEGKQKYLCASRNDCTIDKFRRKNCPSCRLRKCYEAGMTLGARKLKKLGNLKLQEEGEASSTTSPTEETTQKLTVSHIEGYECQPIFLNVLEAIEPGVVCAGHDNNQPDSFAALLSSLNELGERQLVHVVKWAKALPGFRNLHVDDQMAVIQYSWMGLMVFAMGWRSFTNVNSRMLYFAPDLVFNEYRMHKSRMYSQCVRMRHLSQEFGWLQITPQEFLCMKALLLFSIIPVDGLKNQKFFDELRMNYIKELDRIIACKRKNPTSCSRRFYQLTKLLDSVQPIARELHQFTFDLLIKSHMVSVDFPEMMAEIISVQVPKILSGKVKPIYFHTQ
Summary of the method: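 EC50 and efficacy came from Hill fits of titrations (up to 92 uM) normalized to 30 nM R1881 as 100% and DMSO as 0%. Compound exposure was 16 h at 37 C on AR-UAS-bla HEK293 cells, with a 405/460/530 nm CCF4 fluorescence read.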

[4] = target: Androgen receptor (Homo sapiens) (UniProt P10275); experiment: qHTS assay for small molecule antagonists of androgen receptor signaling (AID 588516; active = well fitted curve in the direction sought with a large enough effect in the signal ratio, with a control signal flat, not every such curve was filed as active; the % refers to the signal ratio; also: % is scaled to controls: 0 for no effect and ±100 for the full control effect)
Summary of the method: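 HEK293 AR-UAS-bla cells, 10% dialyzed FBS medium; cpd titration + R1881 10 nM final, 16 h 37 C; CCF4 2 h RT; FRET ratio; IC50/efficacy via Hill fit.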

[5] = target: Bile acid receptor (Homo sapiens) (UniProt Q96RI1); experiment: qHTS assay for small molecule antagonists of farnesoid X receptor signaling (AID 588526); also: % is scaled to controls: 0 for no effect and ±100 for the full control effect
Sequence of Bile acid receptor (Homo sapiens) (Q96RI1 whole entry, looked up): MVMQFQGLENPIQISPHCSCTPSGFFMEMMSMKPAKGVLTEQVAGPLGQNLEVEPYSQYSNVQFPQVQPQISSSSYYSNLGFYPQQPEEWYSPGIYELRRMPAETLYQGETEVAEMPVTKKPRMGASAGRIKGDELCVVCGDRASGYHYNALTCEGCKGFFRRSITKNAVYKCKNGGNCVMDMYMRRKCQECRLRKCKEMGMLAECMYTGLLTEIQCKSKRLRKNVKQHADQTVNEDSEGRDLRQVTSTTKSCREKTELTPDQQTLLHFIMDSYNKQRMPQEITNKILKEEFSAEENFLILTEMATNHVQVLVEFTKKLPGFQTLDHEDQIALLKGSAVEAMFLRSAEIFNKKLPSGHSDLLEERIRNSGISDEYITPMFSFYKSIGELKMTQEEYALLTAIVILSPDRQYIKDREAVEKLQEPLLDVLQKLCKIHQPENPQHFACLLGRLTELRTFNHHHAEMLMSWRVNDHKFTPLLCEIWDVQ
Summary of the method: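 Beta-lactamase reporter antagonist mode: HEK293T FXR-UAS-bla cells, titrated compound, CDCA stimulation, 16 h 37 C, CCF4 dye 2 h RT. Data normalized to CDCA 50 uM and DMSO; Hill-fit IC50.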

[6] = target: Glucocorticoid receptor (Homo sapiens) (UniProt P04150); experiment: qHTS assay for small molecule antagonists of glucocorticoid receptor signaling (AID 588533; active = well fitted inhibition curve with a large enough effect in the signal ratio, with a control signal flat, not every such curve was filed as active; the % refers to the signal ratio)
Sequence of Glucocorticoid receptor (Homo sapiens) (P04150 whole entry, looked up): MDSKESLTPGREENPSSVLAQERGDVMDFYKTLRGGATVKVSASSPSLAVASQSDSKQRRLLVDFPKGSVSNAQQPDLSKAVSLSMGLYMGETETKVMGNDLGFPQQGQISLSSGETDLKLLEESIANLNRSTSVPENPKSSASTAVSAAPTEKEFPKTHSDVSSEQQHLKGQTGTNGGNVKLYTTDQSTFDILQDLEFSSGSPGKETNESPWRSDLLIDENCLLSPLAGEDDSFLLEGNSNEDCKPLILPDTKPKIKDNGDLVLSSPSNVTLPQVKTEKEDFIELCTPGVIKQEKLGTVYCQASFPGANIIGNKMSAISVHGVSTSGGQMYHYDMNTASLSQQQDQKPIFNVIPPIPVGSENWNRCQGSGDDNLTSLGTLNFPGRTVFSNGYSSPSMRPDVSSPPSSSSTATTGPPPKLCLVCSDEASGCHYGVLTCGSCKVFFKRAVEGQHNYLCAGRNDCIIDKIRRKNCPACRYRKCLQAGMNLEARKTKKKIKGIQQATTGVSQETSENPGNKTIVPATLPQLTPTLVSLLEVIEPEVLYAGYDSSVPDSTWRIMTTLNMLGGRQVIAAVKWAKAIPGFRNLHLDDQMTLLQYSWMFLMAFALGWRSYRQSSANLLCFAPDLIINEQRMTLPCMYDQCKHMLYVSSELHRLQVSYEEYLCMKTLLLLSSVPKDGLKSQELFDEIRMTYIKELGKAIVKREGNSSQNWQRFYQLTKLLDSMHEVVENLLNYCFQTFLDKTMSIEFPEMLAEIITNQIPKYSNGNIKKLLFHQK
Summary of the method: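 Antagonist-mode qHTS: compound titrations added to GRE-bla HeLa cells, then dexamethasone 2 nM final; 18 h, 37 C. CCF4 FRET fluorescence normalized to dexamethasone and DMSO; IC50 from Hill fit.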

[7] = target: Peroxisome proliferator-activated receptor delta (Homo sapiens) (UniProt Q03181); experiment: qHTS assay for small molecule agonists of peroxisome proliferator-activated receptor delta signaling (AID 588534);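 also: 0% = DMSO basal wells and 100% = positive control agonist at 10 µM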
Sequence of Peroxisome proliferator-activated receptor delta (Homo sapiens) (Q03181 whole entry, looked up): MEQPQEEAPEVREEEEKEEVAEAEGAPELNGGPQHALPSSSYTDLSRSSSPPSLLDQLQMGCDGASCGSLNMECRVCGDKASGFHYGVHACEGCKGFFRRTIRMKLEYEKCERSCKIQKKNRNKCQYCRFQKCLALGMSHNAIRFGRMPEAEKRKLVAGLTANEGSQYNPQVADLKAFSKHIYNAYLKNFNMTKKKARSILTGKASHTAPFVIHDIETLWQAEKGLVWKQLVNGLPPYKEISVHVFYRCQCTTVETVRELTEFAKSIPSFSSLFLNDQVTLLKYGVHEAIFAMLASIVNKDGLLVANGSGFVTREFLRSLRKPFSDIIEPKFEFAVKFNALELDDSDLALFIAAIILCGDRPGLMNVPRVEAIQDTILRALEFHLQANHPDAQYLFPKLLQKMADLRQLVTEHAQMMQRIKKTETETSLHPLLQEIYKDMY
Summary of the method: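 Reporter cells were plated and held 5 hrs at 37 C before compounds were added. After 18 hrs at 37 C, CCF4 dye was loaded for 2 hrs at RT and fluorescence measured.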

[8] = qHTS assay for small molecule antagonists of peroxisome proliferator-activated receptor delta signaling (AID 588535; active = well fitted inhibition curve with a large enough effect in the signal ratio, with a control signal flat, not every such curve was filed as active; the % refers to the signal ratio;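 as to max response: cells co-treated with a PPAR-delta agonist as stimulator during compound exposure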); details: HEK293T PPARd-UAS-bla, beta-lactamase FRET ratio, 18 h; 460 nm channel
Summary of the method: (§1)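 Cell-based beta-lactamase assay in antagonist mode: 4000 HEK293T PPAR-delta-UAS-bla cells per well, 5 hr preincubation then 18 hr compound incubation at 37 C. IC50 obtained by Hill equation fitting.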

[9] = target: Peroxisome proliferator-activated receptor delta (Homo sapiens) (UniProt Q03181); experiment: as above
Summary of the method: as §1

[10] = target: Peroxisome proliferator-activated receptor gamma (Homo sapiens) (UniProt P37231); experiment: qHTS assay for small molecule agonists of peroxisome proliferator-activated receptor gamma signaling (AID 588536; active = well fitted curve in the direction sought with a large enough effect in the signal ratio, with a control signal flat, not every such curve was filed as active; the % refers to the signal ratio;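 also: 0% = DMSO basal wells and 100% = rosiglitazone at 2 µM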)
Sequence of Peroxisome proliferator-activated receptor gamma (Homo sapiens) (P37231 whole entry, looked up): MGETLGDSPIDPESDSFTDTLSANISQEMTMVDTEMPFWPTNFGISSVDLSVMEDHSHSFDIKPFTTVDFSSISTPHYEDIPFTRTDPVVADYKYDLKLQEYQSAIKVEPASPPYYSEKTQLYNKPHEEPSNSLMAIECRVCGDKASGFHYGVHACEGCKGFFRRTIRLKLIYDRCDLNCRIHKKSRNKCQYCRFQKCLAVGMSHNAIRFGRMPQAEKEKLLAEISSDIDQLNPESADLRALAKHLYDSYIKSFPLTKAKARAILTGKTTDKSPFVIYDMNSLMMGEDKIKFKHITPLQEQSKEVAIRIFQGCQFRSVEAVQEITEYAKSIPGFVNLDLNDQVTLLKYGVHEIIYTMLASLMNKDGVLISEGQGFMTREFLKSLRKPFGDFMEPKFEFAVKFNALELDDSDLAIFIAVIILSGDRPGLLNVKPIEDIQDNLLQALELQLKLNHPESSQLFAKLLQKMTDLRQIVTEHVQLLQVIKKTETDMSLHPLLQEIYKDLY
Summary of the method: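 Test agents, titrated, stimulated HEK293 UAS-bla cells overnight (16 h, 37 C). Substrate CCF4 was then added for two hours at room temperature before fluorescence reading.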

[11] = target: Vitamin D3 receptor (Homo sapiens) (UniProt P11473); experiment: qHTS assay for small molecule antagonists of vitamin D receptor signaling (AID 588541)
Summary of the method: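 Antagonist-mode beta-lactamase reporter assay: HEK293T VDR-UAS-bla cells were exposed to titrated compound alongside 1-alpha,25-dihydroxyvitamin D3 at 3 nM final for 16 h. Values were normalized to the 50 nM agonist control and DMSO basal, with IC50 and efficacy from Hill equation fits.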

[12] = target: Retinoic acid receptor RXR-alpha (Homo sapiens) (UniProt P19793); experiment: qHTS assay for small molecule agonists of retinoid X receptor alpha signaling (AID 588544);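 as to activation: 0% = DMSO basal wells and 100% = reference agonist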
Sequence of Retinoic acid receptor RXR-alpha (Homo sapiens) (P19793 whole entry, looked up): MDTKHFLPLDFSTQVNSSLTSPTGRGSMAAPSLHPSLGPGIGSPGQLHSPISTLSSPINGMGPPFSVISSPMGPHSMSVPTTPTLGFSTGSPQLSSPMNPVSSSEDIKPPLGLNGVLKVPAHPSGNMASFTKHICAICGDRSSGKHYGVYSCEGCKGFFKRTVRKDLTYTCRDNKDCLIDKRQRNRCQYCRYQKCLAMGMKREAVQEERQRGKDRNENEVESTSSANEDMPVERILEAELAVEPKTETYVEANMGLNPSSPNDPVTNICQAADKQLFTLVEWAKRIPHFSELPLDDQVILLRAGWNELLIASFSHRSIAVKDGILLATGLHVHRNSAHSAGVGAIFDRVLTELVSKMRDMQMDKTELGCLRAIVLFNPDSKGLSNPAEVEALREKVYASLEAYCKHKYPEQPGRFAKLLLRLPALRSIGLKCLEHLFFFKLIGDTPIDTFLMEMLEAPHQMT

[13] = target: Thyroid hormone receptor beta (Homo sapiens) (UniProt P10828); experiment: qHTS assay for small molecule agonists of thyroid hormone receptor beta signaling (AID 588545)
Sequence of Thyroid hormone receptor beta (Homo sapiens) (P10828 whole entry, looked up): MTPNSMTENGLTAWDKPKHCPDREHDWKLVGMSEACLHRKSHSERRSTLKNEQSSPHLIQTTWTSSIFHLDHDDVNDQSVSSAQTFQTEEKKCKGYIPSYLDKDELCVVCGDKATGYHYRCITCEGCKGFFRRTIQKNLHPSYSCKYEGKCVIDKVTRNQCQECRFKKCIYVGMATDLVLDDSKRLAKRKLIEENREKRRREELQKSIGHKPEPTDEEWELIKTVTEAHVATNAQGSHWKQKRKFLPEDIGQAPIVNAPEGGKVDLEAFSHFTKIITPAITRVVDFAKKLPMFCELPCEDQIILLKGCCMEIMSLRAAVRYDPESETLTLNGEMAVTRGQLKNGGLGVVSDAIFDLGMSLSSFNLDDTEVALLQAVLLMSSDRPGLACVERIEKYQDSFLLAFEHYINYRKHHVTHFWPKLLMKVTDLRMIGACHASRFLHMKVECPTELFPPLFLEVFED
Summary of the method: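 Agonist activity was read as beta-lactamase CCF4 fluorescence (405 ex, 460/530 em), scaled between DMSO (0%) and 10 nM T3 (100%), then Hill-fitted for EC50 and efficacy. HEK 293 TR-UAS-bla cells in 2% charcoal/dextran FBS medium were exposed 18 h at 37 C.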

[14] = qHTS assay for small molecule antagonists of retinoid X receptor alpha signaling (AID 588546; active = well fitted inhibition curve with a large enough effect in the signal ratio, with a control signal flat, not every such curve was filed as active; the % refers to the signal ratio); details: HEK293T RXRa-UAS-bla, beta-lactamase ratio, antagonist mode; measured here: W530 green channel, cytotoxicity proxy
Summary of the method: (§2)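 Beta-lactamase reporter inhibition, read as CCF4 fluorescence ratio (ex 405, em 460/530 nm) after 2 h at RT. HEK293T UAS-bla cells, 2500/well, were stimulated with 9-cis-RA at 500 or 100 nM final alongside test compound for 18 h at 37 C.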

[15] = target: Retinoic acid receptor RXR-alpha (Homo sapiens) (UniProt P19793); experiment: as above; details: HEK293T RXRa-UAS-bla, beta-lactamase ratio, antagonist mode
Summary of the method: as §2

[16] = target: Thyroid hormone receptor beta (Homo sapiens) (UniProt P10828); experiment: qHTS assay for small molecule antagonists of thyroid hormone receptor beta signaling (AID 588547; active = well fitted inhibition curve with a large enough effect in the signal ratio, with a control signal flat, not every such curve was filed as active; the % refers to the signal ratio); details: TR-UAS-bla HEK293, beta-lactamase ratio, antagonist mode, 18 h
Summary of the method: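 Inhibition of T3-driven (0.4nM final) beta-lactamase reporter activity was measured over 0.59 nM to 92 uM compound after 18 h at 37 C. The cells were GripTite HEK293 TR-UAS-bla in charcoal/dextran-stripped serum, with CCF4 ratio read-out and IC50 from Hill fits.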

[17] = qHTS assay for small molecule agonists of the antioxidant response element (ARE) signaling pathway (AID 651741; active = well fitted activation curve with a large enough effect in the signal ratio; the % refers to the signal ratio; also: % of control where 0% means no effect)
Summary of the method: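 Seeding 2,000 ARE-bla HepG2 cells per well preceded a 5 h incubation at 37 C/5% CO2 and a 16 h compound exposure at 37 C. Beta-lactamase reporter activity was then quantified by fluorescence after 2 h with LiveBLAzer B/G FRET substrate.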

[18] = qHTS assay for small molecule activators of the p53 signaling pathway (AID 651743; active = well fitted activation curve with a large enough effect in the signal ratio, not every such curve was filed as active; the % refers to the signal ratio; also: series mostly up to about 92 µM; % of control where 0% means no effect); details: HCT-116 p53RE-bla, beta-lactamase FRET ratio, 16 h; activation: stronger effect = higher value
Summary of the method: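 Screen for p53 pathway agonists uses stably transfected p53RE-bla HCT-116 cells, 4,000 per well, treated 16 h at 37 C with compounds in DMSO.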

[19] = qHTS assay for small molecule activators of the nuclear factor-kappa B (NF-kB) signaling pathway (AID 651749; active = well fitted activation curve with a large enough effect in the signal ratio; the % refers to the signal ratio; also: series mostly up to about 77 µM; % of control where 0% means no effect); details: NF-kB-bla ME-180 cells, beta-lactamase FRET ratio, 16 h; activation: stronger effect = higher value
Summary of the method: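 Stably transfected ME-180 line; NF-kB response element upstream of beta-lactamase. Treatment: compound or DMSO, 16 hr. Detection: fluorescent FRET substrate.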

[20] = qHTS assay for environmental chemicals that activate the Aryl hydrocarbon Receptor (AhR) signaling pathway (AID 651777; active = well fitted curve in the direction sought with a large enough effect; an effect the other way counts as inactive or inconclusive; also: % of control where 0% means no effect; nearly all actives have a fitted effect of over 15% in size); details: 1A2-DRE human hepatoma cells, luciferase, 24 h; activation: stronger effect = higher value
Summary of the method: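 Human hepatoma 1A2-DRE cells stably carrying a DRE/CYP1A2 promoter–luciferase reporter, 1,200 cells/well, exposed to compound 24 hr at 37 C. Luciferase read by One-Glo luminescence after 30 min at room temperature; increased signal marks AhR activation.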

[21] = target: Peroxisome proliferator-activated receptor alpha (Homo sapiens) (UniProt Q07869); experiment: qHTS assay for small molecule agonists of the peroxisome proliferator-activated receptor alpha (PPARalpha) signaling pathway (AID 651778; active = well fitted curve in the direction sought with a large enough effect; an effect the other way counts as inactive or inconclusive; also: % of control where 0% means no effect); details: PathHunter PPARalpha complementation, chemiluminescence, 6 h; max response: stronger effect = higher value
Summary of the method: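 Chemiluminescence from complemented enzyme reported PPARalpha activation in cells after 6 hr of compound treatment at 37 C. The detection reagent was incubated for 60 min at room temperature, and compounds were scored as agonists.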

[22] = qHTS assay for small molecule agonists of the antioxidant response element (ARE) signaling pathway measured by Nrf2-dependant transcriptional activity - cell viability counter screen (AID 720653; active = well fitted curve in the direction sought with a large enough effect in the repeat runs; an effect the other way counts as inactive or inconclusive; also: % is scaled to controls: 0 for no effect and ±100 for the full control effect); details: ARE-bla HepG2 viability, CellTiter-Glo ATP luminescence, 16 h; max response: stronger effect = lower value
Summary of the method: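 Cytotoxicity counter screen: intracellular ATP quantified by CellTiter-Glo luminescence in the same ARE-bla HepG2 plates, after 16 h compound exposure and a 2 h beta-lactamase substrate step.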

[23] = qHTS assay for cell viability of HEK293 cells (AID 743288; active = well fitted curve in the direction sought with a large enough effect; an effect the other way counts as inactive or inconclusive; also: % is scaled to controls: 0 for no effect and ±100 for the full control effect; nearly all actives have a fitted effect of over 50% in size); details: ATP luminescence (CellTiter-Glo), 18 h; max response: stronger effect = lower value
Summary of the method: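 Environmental chemicals tested in qHTS format against parental HEK293 cells; 18 h treatment, 37 C; read-out ATP luminescence (CellTiter-Glo), 30 min RT development.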

[24] = qHTS assay for cell viability of the p53RE-bla HCT-116 cell line (AID 743292; active = well fitted curve in the direction sought with a large enough effect; an effect the other way counts as inactive or inconclusive; also: % is scaled to controls: 0 for no effect and ±100 for the full control effect; nearly all actives have a fitted effect of over 55% in size)
Summary of the method: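 CellSensor p53RE-bla HCT-116 cells (4,000/well) pre-incubated 5 h at 37 C, then exposed to compounds in DMSO for 16 h at 37 C. Viability read as ATP content by CellTiter-Glo luminescence after 30 min at room temperature.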

[25] = target: Nuclear receptor subfamily 1 group I member 2 (Rattus norvegicus) (UniProt Q9R1A7); experiment: qHTS assay for small molecule activators of the rat pregnane X receptor (rPXR) signaling pathway (AID 651751; call rule not given here; also: 0% is about no effect); details: rPXR reporter cells, luciferase (One-Glo), 24 h
[26] = qHTS assay for small molecule activators of the human pregnane X receptor (PXR) signaling pathway (AID 720659; call rule not given here; also: 0% is about no effect)
[27] = target: Bile acid receptor (Homo sapiens) (UniProt Q96RI1); experiment: qHTS assay for small molecule agonists of farnesoid X receptor signaling (AID 588527); details: HEK293T FXR-UAS-bla, beta-lactamase ratio, 16 h; activation: stronger effect = higher value;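 also: series mostly up to about 77 µM; 0% = vehicle basal and 100% = reference agonist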
Summary of the method: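 Read-out: beta-lactamase reporter fluorescence with CCF4 substrate in GeneBLAzer FXR-UAS-bla HEK293T cells, after 16 h compound exposure at 37 C. Response scaled between DMSO basal (0%) and chenodeoxycholic acid at 100 uM (100%).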

[28] = target: Glucocorticoid receptor (Homo sapiens) (UniProt P04150); experiment: qHTS assay for small molecule agonists of glucocorticoid receptor signaling (AID 588532; active = well fitted curve in the direction sought with a large enough effect in the signal ratio, with a control signal flat; the % refers to the signal ratio;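 also: 100% = dexamethasone at 0.1 µM and 0% = DMSO only wells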); details: HeLa MMTV-bla, beta-lactamase ratio, agonist, 18 h; activation: stronger effect = higher value, percent of dexamethasone control, DMSO zero
Summary of the method: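 Quantitative HTS using CellSensor MMTV-bla HeLa cells in charcoal/dextran-treated serum; compounds tested up to 92 uM. After 18 h at 37 C, CCF4 dye reported reporter induction.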

[29] = target: Peroxisome proliferator-activated receptor gamma (Homo sapiens) (UniProt P37231); experiment: qHTS assay for small molecule antagonists of peroxisome proliferator-activated receptor gamma signaling (AID 588537; active = well fitted inhibition curve with a large enough effect in the signal ratio, with a control signal flat, not every such curve was filed as active; the % refers to the signal ratio;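 also: reporter cells co-stimulated with 50 nM rosiglitazone agonist during compound treatment; % of control where 0% means no effect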)
Summary of the method: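 Inhibitors of agonist-stimulated UAS-bla reporter activity were sought in HEK293 cells; rosiglitazone (50 nM) defined full signal and DMSO baseline. Curves fitted to Hill model gave IC50 and efficacy.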

[30] = qHTS assay for small molecule agonists of retinoid X receptor alpha signaling (AID 588544); details: HEK293T RXRa-UAS-bla, beta-lactamase reporter, 18 h; 530 nm emission;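 as to activation: 0% = DMSO basal wells and 100% = reference agonist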
[31] = qHTS assay for small molecule agonists of the antioxidant response element (ARE) signaling pathway measured by Nrf2-dependant transcriptional activity (AID 720636; active = well fitted curve in the direction sought with a large enough effect in the repeat runs; an effect the other way counts as inactive or inconclusive; also: % of control where 0% means no effect)
Summary of the method: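 ARE-luc HepG2 cells carrying an Nrf2-responsive luciferase reporter, in medium with 1% dialyzed FBS, exposed to compound for 16 hr at 37 C, 5% CO2. Luminescence read 30 min after ONE-Glo addition.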

O=C1NCCN1Cc1ccc(Cl)nc1
-14.8%: max response [14]
-14.3%: max response [8]
inactive: Potency [1] | Potency [2] | activation [3] 5.64% | Potency [4] | Potency [5] | Potency [6] | outcome [7] | Potency [9] | Potency [10] | Potency [11] | Potency [12] | Potency [13] | max response [15] -5.19% | activity change % (negative = inhibition) [16] 2.45% | Potency [17] | activation [18] -0.206% | activation [19] -1.02% | activation [20] -0.434% | max response [21] -0.72% | max response [22] 1.67% | max response [23] 1.96% | Potency [24] | max response [25] 1.46% | outcome [26]

CC(C)(C)N(NC(=O)c1ccc(Cl)cc1)C(=O)c1ccccc1
-5.95%: max response [14]
-27.8%: max response [8]
-8.46%: max response [30]
inactive: Potency [1] | Potency [2] | activation [3] 4.02% | Potency [4] | Potency [5] | activation [27] 5.56% | activation [28] -0.985% | Potency [6] | outcome [7] | Potency [9] | Potency [10] | Potency [29] | Potency [12] | Potency [13] | max response [15] 4.87% | activation [20] 1.26% | max response [21] -3.24% | Potency [31] | max response [22] -5.92% | max response [23] -8.37% | Potency [24]

— PubChem BioAssay (NCATS)
